Assay results: PubChem BioAssay (EPA / NIEHS)
Activity calls are given as the source filed them. How the source made its calls: active means hit-call score of the fitted dose curve at least 0.9, where 1 is the maximum; inactive means score below 0.9.

Experiment: APR_HepG2_StressKinase_24hr: Apredica 24-hour HepG2 Assay for Stress Kinase (AID 2282922)
Conditions: HepG2 stress kinase (phospho-c-Jun) imaging, actives raise or lower the signal
How it was run: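 HepG2 cells exposed 24 h to 0.39–200 uM compound in duplicate (0.5% v/v DMSO final). Cells fixed in 3.7% formaldehyde, permeabilized and immunostained for phospho-c-Jun; read by high-content fluorescence imaging, fitted bidirectionally against DMSO.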

Row | Structure (SMILES) | outcome
1 | Cc1occc(=O)c1O | inactive
2 | CC(=O)O[C@]1(C(C)=O)CC[C@H]2[C@@H]3C=C(Cl)C4=CC(=O)[C@@H]5C[C@@H]5[C@]4(C)[C@H]3CC[C@@]21C | inactive
3 | CCCCCCCCCCCCCCCCO | inactive
4 | O=C(N[C@@H](c1ccccc1)[C@@H]1CCCCN1)c1cccc(C(F)(F)F)c1Cl | inactive
5 | Cc1ccc(-c2cc(C(F)(F)F)nn2-c2ccc(S(N)(=O)=O)cc2)cc1 | inactive
6 | O=C1NC(=O)C(c2ccccc2)(c2ccccc2)N1 | inactive
7 | O=C(O)c1cccnc1 | inactive
8 | CCCC(=O)O | inactive
9 | O=NO | inactive
10 | CC(C)c1cccc(C(C)C)c1 | inactive
11 | CC(C)NCC(O)c1ccc(O)c(O)c1 (stereo not drawn) | inactive
12 | CC(C)COC(=O)CCCCC(=O)OCC(C)C | inactive

Experiment: APR_HepG2_MitoMass_72hr: Apredica 72-hour HepG2 Assay for Mitochondrial Mass (AID 2282924);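 further: MitoTracker Red CMXRos stain intensity per cell imaged as mitochondrial mass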
Conditions: high-content imaging, actives raise or lower the signal
How it was run: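 HepG2 cells dosed 72 hr at 0.39–200 uM (0.5% DMSO), in duplicate. MitoTracker Red CMXRos 250 nM loaded 30 min before formaldehyde fixation; high-content fluorescence imaging, bidirectional fit versus DMSO.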

Row | Structure (SMILES) | outcome | AC50
13 | CC(N)=O | inactive | –
14 | CC(COCC(C)OC(=O)c1ccccc1)OC(=O)c1ccccc1 (stereo not drawn) | inactive | –
15 | O=C(NS(=O)(=O)/C=C/c1cccs1)c1ccc(F)cc1Br | inactive | –
16 | O=C(Oc1ccccc1)c1cccc(C(=O)Oc2ccccc2)c1 | inactive | –
17 | Cc1occc(=O)c1O | inactive | –
18 | N[C@@H](Cc1c[nH]c2ccccc12)C(=O)O | inactive | –
19 | CSc1ccc(Oc2ccc(S(N)(=O)=O)cc2CN(C)C)cc1C | inactive | –
20 | CC(=O)O[C@]1(C(C)=O)CC[C@H]2[C@@H]3C=C(Cl)C4=CC(=O)[C@@H]5C[C@@H]5[C@]4(C)[C@H]3CC[C@@]21C | inactive | –
21 | CC(=O)O | – | 0.0355 µM (active)
22 | CCCCOC(=O)CCCCC(=O)OCCCC | inactive | –
23 | CCCCCCCCCCCCCCCCO | inactive | –
24 | O=C(N[C@@H](c1ccccc1)[C@@H]1CCCCN1)c1cccc(C(F)(F)F)c1Cl | – | 34.3 µM (active)
25 | Cn1cnc2c1c(=O)[nH]c(=O)n2C | inactive | –
26 | O=Cc1ccccc1C=O | inactive | –
27 | NC=O | inactive | –
28 | CC(=O)CC(c1ccccc1)c1c(O)c2ccccc2oc1=O (stereo not drawn) | inactive | –
29 | C#CC(O)C(CC)CCCC (stereo not drawn) | inactive | –
30 | Nc1nc(=S)c2[nH]cnc2[nH]1 | inactive | –
31 | Cc1ccc(-c2cc(C(F)(F)F)nn2-c2ccc(S(N)(=O)=O)cc2)cc1 | inactive | –
32 | CCCCCCC(C=O)=Cc1ccccc1 | inactive | –
33 | O=C1NC(=O)C(c2ccccc2)(c2ccccc2)N1 | inactive | –
34 | O=C(O)c1cccnc1 | inactive | –
35 | O=C1CCCCC1 | inactive | –
36 | CCCC(=O)O | inactive | –
37 | C/C=C/c1ccc(OC)cc1 | inactive | –
38 | CC(=O)OCC(COC(C)=O)OC(C)=O | inactive | –
39 | O=NO | inactive | –
40 | CC(C)c1cccc(C(C)C)c1 | inactive | –
41 | CC(C)NCC(O)c1ccc(O)c(O)c1 (stereo not drawn) | inactive | –
42 | CC(C)COC(=O)CCCCC(=O)OCC(C)C | inactive | –

Experiment: APR_HepG2_NuclearSize_72hr: Apredica 72-hour HepG2 Assay for Nuclear Size (AID 2282925)
Conditions: high-content imaging, actives raise or lower the signal
How it was run: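 HepG2 cells dosed 72 h at 0.39–200 uM (10 concentrations, duplicate) in 0.5% v/v DMSO final. Fixed, Hoechst 33342-stained nuclei imaged; nuclear diameter measured by automated image analysis. Bidirectional fit versus DMSO.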

Row | Structure (SMILES) | outcome
43 | CC(N)=O | inactive
44 | CC(COCC(C)OC(=O)c1ccccc1)OC(=O)c1ccccc1 (stereo not drawn) | inactive
45 | O=C(NS(=O)(=O)/C=C/c1cccs1)c1ccc(F)cc1Br | inactive
46 | O=C(Oc1ccccc1)c1cccc(C(=O)Oc2ccccc2)c1 | inactive
47 | Cc1occc(=O)c1O | inactive
48 | CC(=O)O[C@]1(C(C)=O)CC[C@H]2[C@@H]3C=C(Cl)C4=CC(=O)[C@@H]5C[C@@H]5[C@]4(C)[C@H]3CC[C@@]21C | inactive
49 | CC(=O)O | inactive
50 | O=C(N[C@@H](c1ccccc1)[C@@H]1CCCCN1)c1cccc(C(F)(F)F)c1Cl | inactive
51 | O=Cc1ccccc1C=O | inactive
52 | NC=O | inactive
53 | O=C1NC(=O)C(c2ccccc2)(c2ccccc2)N1 | inactive
54 | O=C(O)c1cccnc1 | inactive
55 | CCCC(=O)O | inactive
56 | CC(=O)OCC(COC(C)=O)OC(C)=O | inactive
57 | O=NO | inactive
58 | CC(C)COC(=O)CCCCC(=O)OCC(C)C | inactive
